Screening results (PubChem BioAssay)
Rows were chosen to be rich in hits. Some 13% of all compounds tested hit in one or more screens of this group.
LASV entry inh: qHTS for Inhibitors of binding or entry into cells for Lassa Virus | Lassa virus pseudotype entry inhibition, cell reporter | Potency, µM (top dose mostly 37.9 µM), hits mostly inhibitors | 300,000 compounds, 1.2% hits; calls by dose curve; tested in HEK293 cells; also: nearly all actives have a fitted effect of over 50% in size
HCV inh: qHTS Assay for Inhibitors of Hepatitis C Virus (HCV) | Huh7.5.1 HCVcc-Cre infection, luciferase reporter, 44 h | Potency, µM (highest dose often 41.8 µM), actives largely listed as inhibitors | 340,000 compounds, 3.4% hits | AID 651820, 2012; active = well fitted inhibition curve with a large enough effect; inconclusive = small, poorly fitted or top-dose-only effect, or another doubt; inactive = no such curve, though single readings can be large or run the other way
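Compounds are dispensed onto cells plated 4 h earlier at 1,000 per well, with HCVcc-Cre virus (about 0.5 moi) added next. Following 44 h of culture, luminescent signal is measured for 15 sec after 15 min with substrate at room temperature.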
Marburg entry inh: qHTS for inhibitors of binding or entry into cells for Marburg Virus | Marburg virus pseudotyped entry inhibition, cell reporter | 300,000 compounds, 1.8% hits | Potency, µM (highest dose often 37.8 µM), most hits filed as inhibitors | AID 540276, 2011; calls by dose curve; tested in HEK293 cells
Cycloheximide cs: Cycloheximide Counterscreen for Small Molecule Inhibitors of Shiga Toxin; cell reporter, cycloheximide protein synthesis inhibition counterscreen; max response, %; 300,000 compounds, 12% hits; in the data active = max response mostly above about 13%, no sharp cut-off; inactive = mostly below about 14%; also: read at 38.3 µM for the half of the compounds with a filed dose
Shiga inhibitor: A qHTS for Small Molecule Inhibitors of Shiga Toxin; inhibition, % at 38.7 µM; AID 2315, 2010; Vero cells, Shiga toxin protein synthesis inhibition reporter; 290,000 compounds, 9.2% hits; in the data active = inhibition mostly above about 28%, no sharp cut-off; inactive = mostly below about 43%
FMDV inh: High Throughput Screening for Foot and Mouth Disease Virus Antivirals; 410,000 compounds, 1.2% hits; FMDV antiviral cell-based qHTS; Potency, µM (top dose mostly 57.9 µM), actives largely listed as inhibitors; AID 1159524, 2015; calls by dose curve; tested in HEK293T cells; also: read-out not given here; nearly all actives have a fitted effect of over 45% in size
Of the large screens only hits and unclear results are named; the others gave an inactive call.

O=C(Nc1ccccc1)Nc1nc(-c2ccc(F)c(F)c2)cs1	none
CC(=O)N(C)c1ccc(NC(=O)Cc2cccs2)cc1	Cycloheximide cs 17.6 (no result: Shiga inhibitor)
Cn1c(=O)cc(OCCCC(=O)NC2CCCC2)c2ccccc21	none
S=C(NNc1ccnc2cc(Cl)ccc12)Nc1ccccc1Cl	LASV entry inh inconclusive, HCV inh inconclusive, Marburg entry inh inconclusive, Cycloheximide cs 22.8, FMDV inh inconclusive
Cc1cccc(NC(=S)NNC(=S)NC2CCCCC2)c1C	Cycloheximide cs 16, Shiga inhibitor 44
COc1cccc(-c2nn(-c3ccccc3)cc2CNC(C)Cn2cncn2)c1 (centres undefined)	Marburg entry inh inconclusive, Cycloheximide cs 34, Shiga inhibitor 111
CCOC(=O)Cn1cc(C(=O)c2ccccc2F)c2ccccc21	Cycloheximide cs 17
C[C@]12CCC3C(CC[C@H]4CCCC[C@]34C)C1CC[C@@]2(O)CNCCO (some centres undefined)	LASV entry inh inconclusive, HCV inh 10µM
CCOc1ccc(-c2nc(N)ncc2Oc2cccc(OC)c2)c(O)c1	LASV entry inh inconclusive, HCV inh 12.6µM, Marburg entry inh inconclusive, FMDV inh inconclusive
N#CCC(=O)N/N=C/c1cc(Br)ccc1OCc1cccc2ccccc12	HCV inh inconclusive (no result: LASV entry inh, Marburg entry inh)
Cc1sc(NC(=O)c2ccco2)c(CN2CCC(C)CC2)c1C	HCV inh inconclusive, Marburg entry inh inconclusive
CC(=O)N1N=C(c2cccc([N+](=O)[O-])c2)OC1c1ccc(Br)cc1 (centres undefined)	none (no result: LASV entry inh, Marburg entry inh)
Cc1cc(C)n2cc(CSc3nc4cc(Cl)ccc4o3)nc2n1	FMDV inh inconclusive
Cc1ccccc1CN1[C@@H](C(C)C)COCCS1(=O)=O	none (no result: LASV entry inh, Marburg entry inh, Cycloheximide cs, Shiga inhibitor)
O=C(O)CC1COc2ccccc2N1C(=O)c1ccccc1Cl (centres undefined)	none
O=C(COC(=O)c1c2c(nc3ccccc13)/C(=C\c1cccs1)CCC2)Nc1ccccc1	LASV entry inh inconclusive, HCV inh inconclusive, Marburg entry inh inconclusive
COc1ccc(CNC(=O)COCc2cc(-c3ccc4c(c3)OCO4)on2)cc1	none (no result: HCV inh, Marburg entry inh, Cycloheximide cs, Shiga inhibitor)
O=C(COC(=O)c1ccc(O)cc1)NCC1COc2ccccc2O1 (centres undefined)	LASV entry inh inconclusive (no result: Cycloheximide cs, Shiga inhibitor)
C/[N+]([O-])=C\c1cccc(OCCN2CCN(c3ncc(C(F)(F)F)cc3Cl)CC2)c1	HCV inh 25.1µM, Marburg entry inh inconclusive, FMDV inh inconclusive
O=C1Nc2ccccc2/C1=N/c1sc2c(c1C(=O)NCCc1ccccc1)CCCC2	HCV inh inconclusive, Shiga inhibitor 39.1
CCN(CC(=O)Nc1ccccc1-c1ccccc1)Cc1nc2ccccc2c(=O)[nH]1	LASV entry inh inconclusive, HCV inh inconclusive, Marburg entry inh inconclusive
CC1=C(C(=O)Nc2ccc(C)cc2C)C(c2cccc(Cl)c2)n2nc(C(=O)OC(C)C)nc2N1 (centres undefined)	none
O=C(NC(=S)NCC1CCCO1)c1ccccc1 (centres undefined)	Marburg entry inh inconclusive, Cycloheximide cs 31, Shiga inhibitor 34
CCOC(=O)CN1NC2(CCC(C(C)(C)C)CC2)NC1=S (centres undefined)	none
Cc1nc(N)nc(COc2ccccc2)n1	Marburg entry inh inconclusive, Cycloheximide cs 36.8, Shiga inhibitor 46.0
Oc1[nH]c2ccccc2c1/C=N/N1CCCCC1	Marburg entry inh inconclusive
COc1cccc(NC(=O)CCC2CCN(Cc3nccs3)CC2)c1	none
Nc1c(Br)cc2c(c1Br)C(O)c1ccccc1-2 (centres undefined)	HCV inh inconclusive (no result: Cycloheximide cs, Shiga inhibitor)
COc1ccc(OCc2cc(C(=O)N(Cc3nccn3C)C(C)C)no2)c2ccccc12	HCV inh inconclusive, Cycloheximide cs 42.9, Shiga inhibitor 46.7 (no result: LASV entry inh, Marburg entry inh)
COc1cc(C2Nc3ccccc3C(=O)N2c2ccc(Cl)cc2)c(Cl)cc1OCC(=O)O (centres undefined)	Marburg entry inh inconclusive, Cycloheximide cs 54, Shiga inhibitor 71
S=C(NCCCCNC(=S)NCc1ccccc1)NCc1ccccc1	none
